Assay results: PubChem BioAssay (NCI)
Compounds without any hit were thinned out: in the full panel of roughly 79,000, 15% have a hit. Values without a mark were called inactive. Activity calls are given as the source filed them. Rule as the data show it: active = growth inhibition above about 70%; inactive = the rest.

Legend:
[1] = NCI Yeast Anticancer Drug Screen. Data for the rad50 strain (AID 155);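 also: 0% = growth of vehicle-only cultures of the same strain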; conditions: S. cerevisiae rad50 strain growth inhibition, stronger effect = higher value
Method in brief: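 A DNA repair-deficient yeast mutant serves as the test organism; compound-induced growth inhibition is calculated against vehicle-treated cells.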

[2] = NCI Yeast Anticancer Drug Screen. Data for the mec2-1 strain (AID 157); conditions: S. cerevisiae mec2-1 strain, stronger effect = higher value
Method in brief: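 Each compound was tested on mec2-1 yeast, a strain altered in DNA damage repair or cell cycle control. Growth inhibition is reported relative to vehicle.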

[3] = NCI Yeast Anticancer Drug Screen. Data for the sgs1 mgt1 strain (AID 161);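 also: 0% = growth of cultures given vehicle only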; conditions: S. cerevisiae sgs1 mgt1 strain, stronger effect = higher value
Method in brief: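 Genetically altered yeast, compound exposure, growth inhibition relative to vehicle.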

[4] = NCI Yeast Anticancer Drug Screen. Data for the cln2 rad14 strain (AID 165);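 also: 0% = growth equal to vehicle treated cultures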; conditions: S. cerevisiae cln2 rad14 strain, stronger effect = higher value
Method in brief: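 Test compounds were added to cln2 rad14 yeast cultures; inhibition of growth was then determined by comparison with vehicle treatment.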

[5] = NCI Yeast Anticancer Drug Screen. Data for the bub3 strain (AID 167); conditions: S. cerevisiae bub3 mutant strain, stronger effect = higher value
Method in brief: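 Inhibition values come from growth of compound-treated mutant yeast normalised to vehicle-treated controls.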

[6] = NCI Yeast Anticancer Drug Screen. Data for the mlh1 rad18 strain (AID 175); conditions: S. cerevisiae mlh1 rad18 strain growth inhibition, stronger effect = higher value
Method in brief: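 Inhibition values reflect reduced growth of mutant yeast versus vehicle-treated controls following compound exposure; the mutations affect DNA damage repair.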

[7] = at 5.0 µM (retest, dose inferred, filed as 0.5)
[8] = at 50.0 µM (retest, dose inferred, filed as 5.0)

Compound	growth inhibition [1, 7] [%]	growth inhibition [1, 8]	growth inhibition ([1]; at 50.0 µM)	growth inhibition [2, 7] [%]	growth inhibition [2, 8]	growth inhibition ([2]; at 50.0 µM)	growth inhibition [3, 7] [%]	growth inhibition [3, 8]	growth inhibition ([3]; at 50.0 µM)	growth inhibition [4, 7] [%]	growth inhibition [4, 8]	growth inhibition ([4]; at 50.0 µM)	growth inhibition [5, 7] [%]	growth inhibition [5, 8]	growth inhibition ([5]; at 50.0 µM)	growth inhibition [6, 7] [%]	growth inhibition [6, 8]	growth inhibition ([6]; at 50.0 µM)
Cc1ccc(C2(c3ccc(F)cc3)OC(=O)c3ccccc32)c(O)c1 (stereo not given)	11	99% (active)	86.2% (active)	13	99% (active)	88.7% (active)	-14	99% (active)	97% (active)	3	99% (active)	93.8% (active)	11	99% (active)	98.8% (active)	27	99% (active)	96.3% (active)
CCOC(=O)CC(O)(CCc1ccccc1)c1ccccc1 (stereo not given)	-5	6%	25.4%	1	2%	54.8%	-14	22%	-2.1%	-1	-14%	-18.2%	14	40%	21.1%	-1	45%	9.95%
CCCCCN(CCCCC)C(C)C(=O)c1ccc2cc(Br)c3ccccc3c2c1 (stereo not given)	17	61%	93.9% (active)	9	46%	90.4% (active)	13	71% (active)	90.7% (active)	-2	42%	88.7% (active)	14	66%	87.1% (active)	7	63%	95.5% (active)
CC1(C)OC(C(COC(=O)c2ccc([N+](=O)[O-])cc2)OS(=O)(=O)c2ccc([N+](=O)[O-])cc2)C(C(SCc2ccccc2)SCc2ccccc2)O1 (stereo not given)	12	97% (active)	43.6%	1	99% (active)	33.5%	4	98% (active)	46.6%	-9	92% (active)	7.75%	-2	99% (active)	15.3%	8	98% (active)	67%
N/C(CC(=O)NOC(=O)c1ccccc1)=N/OC(=O)c1ccccc1	55	99% (active)	99% (active)	19	99% (active)	99.5% (active)	54	62%	99.5% (active)	6	100% (active)	99% (active)	-6	99% (active)	99.2% (active)	27	99% (active)	99.2% (active)
CC1=C(C(=O)Nc2ccc([N+](=O)[O-])cc2)C(c2ccccc2F)C(C(=O)Nc2ccc([N+](=O)[O-])cc2)=C(C)N1	19	19%	56.4%	5	5%	74.3% (active)	2	2%	52%	6	6%	64%	-1	-1%	60%	-2	-2%	28.1%
CC1CCC2(NC1)OC1CC3[C@@H]4CC=C5C=CCC[C@]5(C)C4CC[C@]3(C)C1C2C (stereo not given in full)	-16	97% (active)	90.8% (active)	4	99% (active)	93.1% (active)	-4	98% (active)	91.6% (active)	6	97% (active)	90.9% (active)	-33	98% (active)	90.8% (active)	-10	97% (active)	89.1% (active)
O=C1C(Cl)=C(NCCC2CCCN3CCCCC23)C(=O)c2ccccc21 (stereo not given)	13	48%	65.3%	-8	54%	53.4%	10	55%	79.5% (active)	2	37%	63.7%	2	51%	26.1%	6	27%	70.8% (active)
COc1cc(OC)c(OC)cc1/C=C\c1nccc2ccccc12	1	51%	92.9% (active)	-3	12%	92.5% (active)	-4	23%	93.7% (active)	4	0%	65.4%	-6	-6%	91.3% (active)	-3	12%	94.2% (active)
CC(C)OC1=C(Cl)C(=O)c2c(cccc2[N+](=O)[O-])C1=O	32	99% (active)	26.8%	38	100% (active)	99.1% (active)	48	99% (active)	99.4% (active)	19	100% (active)	88.5% (active)	38	94% (active)	98.5% (active)	41	100% (active)	71% (active)
